Measurements reported in PubChem BioAssay AID488890 (Southern Research Specialized Biocontainment Screening …, 2010).
About 1,300 (0.41%) of roughly 320,000 compounds were called active. Not shown: some 3% with an inconclusive outcome. How the calls were made is not given here. These entries were drawn from the full list. Measured potencies and affinities stand elsewhere.

experiment: growth inhibition of non-replicating M. tuberculosis (AID 488890); conditions: Mycobacterium tuberculosis non-replicating, at 25 µM, stronger effect = higher value;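 further: plate controls were DMSO cells for no effect and high antibiotic wells for full effect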

Row | SMILES | inhibition
1 | O=C(NCCCn1ccnc1)Nc1ccc2c(c1)OCO2 | -2.69%
2 | Cc1cc(C)c(NC(=O)C2=COCCO2)c(C)c1 | -16.1%
3 | Cc1cc(C)c(-c2csc(NC(=O)C3=COCCO3)n2)c(C)c1 | 34.2%
4 | Cc1nc(-c2ccc(-n3nncc3-c3ccco3)cc2)cs1 | 58.1%
5 | Cc1ccc(C(=O)O/N=C(\N)Cc2cccs2)c(Cl)c1 | 60.4%
6 | C#CCOCCOCCOCCNc1nc(N2CCN(C(=O)[C@H](CCC(=O)O)n3cc(C(N)CC(C)C)nn3)CC2)nc(N2CCN(C(=O)[C@H](CCC(=O)O)n3cc(C(N)[C@H](C)CC)nn3)CC2)n1 (stereo not given in full) | -2.67%
7 | CCc1nc(CN2CCN(c3cc(C(F)(F)F)ccn3)CC2)c(C)[nH]1 | 20.5%
8 | CCCCN(CC)CCCNC(=O)c1cc2c(-c3ccc(OC)c(OC)c3)nn(C)c2s1 | 34.8%
9 | CCN(CC)CCNC(=O)c1cc2c(-c3ccc(Cl)cc3)nn(C)c2s1 | 67.4%
10 | Cc1nc(C(=O)N(C)C)nn1-c1ccc(Cl)cc1Cl | -3%
11 | COc1ccc(NC(=O)C2=Cc3ccccc3OC2)cc1 | 76.7%
12 | COc1ccc(C(CNC(=O)CSc2ccc(Br)cc2C)N2CCOCC2)cc1 (stereo not given) | 7.11%
13 | CCN1C(=O)/C(=C\N(C(C)=O)c2ccccc2)OC1=S | 6.17%
14 | CCc1nc(N(CC)CC)c2oc3ccccc3c2n1 | 25.6%
15 | c1ccc(Oc2nc(-c3cccnc3)nc3ccccc23)cc1 | 18.6%
16 | Cc1ccc(Oc2nc(-c3cccnc3)nc3ccccc23)c([N+](=O)[O-])n1 | -3.06%
17 | Fc1ccc(F)c(NC2=NCCCCC2)c1 | -19%
18 | COc1ccccc1C(=O)NNC1=C(C(=O)C(F)(F)F)CCC1 | 77.4%
19 | O=C(NNC1=C(C(=O)C(F)(F)F)CCC1)c1cccc(O)c1 | 58.3%
20 | O=C(NNC1=C(C(=O)C(F)(F)F)CCC1)c1cccnc1 | -16.6%
21 | O=C(NNC1=C(C(=O)C(F)(F)F)CCC1)c1ccncc1 | 56.2%
22 | Cc1ccc(CNC(=O)CN(c2ccc(C(C)C)cc2)S(=O)(=O)c2c(C)noc2C)cc1 | 7.31%

Row | SMILES | inhibition
23 | Cc1ccsc1/C=N/NC(=O)Cn1nc(C)c([N+](=O)[O-])c1C | -14.9%
24 | COc1ccccc1N1C[C@@H]2C[C@@H](c3ccco3)N3CCC[C@@]23C1=O | 14.9%
25 | COC(=O)C1=C(N)Oc2cc(C)n(CC3CCCO3)c(=O)c2C1c1ccccc1 (stereo not given) | 2.48%
26 | Cc1ccnc(NC(=O)C2CCN(S(=O)(=O)c3cccc4nonc34)CC2)c1 | 9.48%
27 | Cc1ccccc1NC(=O)c1cccc(S(=O)(=O)Nc2cccc(C(=O)O)c2)c1 | 19.2%
28 | CC1(C)Oc2ccc(C(=O)NN)cc2NC1=O | 9.35%
29 | COc1ccc(/C=C2\N=C(SC)SC2=O)cc1OC | 76.1%
30 | CC1=C/C(=C\c2ccc3c(c2)OCO3)C(=O)S1 | 31.9%
31 | CC1(C)CC(=O)C(C=Nc2ccc(N)cc2)=C(O)C1 | 23.2%
32 | CCOc1ccc(N=CC2=C(O)CC(C)(C)CC2=O)cc1 | 31.2%
33 | CCOc1cc(C2NCc3ccccc3-n3cccc32)ccc1OC (stereo not given) | 1.16%
34 | O=C1CN(C(=O)COC(=O)CCC(=O)c2ccc(Cl)cc2)c2ccccc2N1 | 16.1%
35 | COc1ccc(CNCc2ccc3ccccc3c2)c(OC)c1 | 23.2%
36 | COc1cccc(CNCc2ccc(OC)cc2OC)c1 | 16.2%
37 | COc1ccc(C)cc1NC(=O)c1sc2ncn(CC(=O)N3CCCCC3)c(=O)c2c1C | -1.26%
38 | Cc1nc2ccc(NC(=O)c3ccc(C)c(S(=O)(=O)N4CCOCC4)c3)cc2s1 | 29.1%
39 | CCN1CCC(O)(c2ccccc2)C(C(=O)c2ccccc2)C1 (stereo not given) | 3.22%
40 | CC1C(C)C(O)(c2ccccc2)CCN1C (stereo not given) | -18.2%
41 | OC1(c2ccccc2)CCN(Cc2ccccc2)CC1 | -5.95%
42 | OC(c1ccccc1)C1CN(Cc2ccccc2)CCC1(O)c1ccccc1 (stereo not given) | 16.7%
43 | O=C(NCc1ccco1)[C@@H]1CSC2c3ccccc3C(=O)N21 (stereo not given in full) | -2.9%
44 | CCCN(CC(=O)Nc1ccccc1OC)C(=O)c1ccc(=O)[nH]c1 | -2.3%

Row | SMILES | inhibition
45 | CN1CCN(c2ccccc2NC(=O)c2ccc(-c3ccc(Br)cc3)o2)CC1 | 7.26%
46 | CS(=O)(=O)N1CCN(c2ccc(NC(=O)c3ccc(-c4ccc(Cl)cc4)o3)cc2)CC1 | -19.8%
47 | CN1CCN(c2ccc(NC(=O)c3ccc(-c4ccccc4F)o3)cc2)CC1 | 79.5%
48 | S=C(c1ccc(-c2ccc(Br)cc2)o1)N1CCOCC1 | 74%
49 | CN1CCN(c2ccc(NC(=O)c3ccc(Br)o3)cc2)CC1 | -1.79%
50 | NC(=O)C1CCN(C(=S)c2ccc(-c3ccc(Br)cc3)o2)CC1 | 76.2%
51 | COC(=O)c1ccccc1NC(=O)CSc1ccc(C)cc1 | 66.9%
52 | Cc1onc(-c2c(Cl)cccc2Cl)c1C(=O)NC(=S)Nc1sc2c(c1C(N)=O)CCC(C)C2 (stereo not given) | 1.7%
53 | Cc1ccccc1C(=O)NC(=S)NC1CCSC1=O (stereo not given) | 6.25%
54 | COc1ccc(NS(=O)(=O)c2ccc(NC(=S)NC(=O)c3ccc(Br)cc3)cc2)nn1 | 52.8%
55 | CSCCC(NC(N)=O)C(=O)Nc1ccc(C)cc1 (stereo not given) | -6.3%
56 | Cc1ccc2cc3c(nc2c1)N(c1ccccc1)CC3 | -3.46%
57 | COc1ccc2cc3c(nc2c1)OCC3 | 52%
58 | CCOC(=O)NC(=O)/C(N=Nc1cccc(C(F)(F)F)c1)=C(\C)O | 22.5%
59 | COc1ccc(NC(=O)COC(=O)CN2C(=O)C3CC=CCC3C2=O)c([N+](=O)[O-])c1 (stereo not given) | 3.95%
60 | O=C(O)c1ccc(-[n+]2c(-c3ccccc3)cc(-c3ccccc3)cc2-c2ccccc2)cc1 | -4.01%
61 | CS(=O)(=O)N(CC(=O)N1CCOCC1)c1cc(C(F)(F)F)ccc1Cl | -10.6%
62 | COc1ccc(C(=O)OCC(=O)c2ccc(Cl)s2)c(OC)c1OC | 52.4%
63 | COc1ccc(C(=O)OCC(=O)c2ccc(Br)s2)c(OC)c1 | 66.5%
64 | O=C(NCCSc1ccccc1)c1ccc(CN2CCOCC2)cc1 | 11.6%
65 | Cn1c(N2CCN(C(c3ccccc3)c3ccccc3)CC2)nc2c1c(=O)[nH]c(=O)n2C | -1.75%
66 | Nc1ccc2c(c1)C(=O)c1ccccc1C2=O | -1.17%

Row | SMILES | inhibition
67 | Nc1ccc2c(c1)C(=O)c1ccccc1-2 | 79.4%
68 | O=C(CSc1nnc(C2COc3ccccc3O2)o1)Nc1ccc(F)cc1Cl (stereo not given) | 27.9%
69 | Cc1cc(NC(=O)CSc2nnc(C3COc4ccccc4O3)o2)no1 (stereo not given) | 1.04%
70 | CCOc1ccc(/C(C)=N\NC(=O)Cc2ccccc2)cc1 | 3%
71 | CC(/C=C/c1ccccc1)=N\NC(=O)CCc1ccccc1 | -7.22%
72 | C/C(=N\NC(=O)c1ccccc1O)C1CC1 | -6.46%
73 | CCOc1ccc(OCc2ccc(C(=O)N/N=C(\C)c3ccccn3)cc2)cc1 | 94.8%
74 | C/C(CCc1ccccc1)=N\NC(=O)CCc1ccccc1 | 2.92%
75 | CCC/C(=N/NC(=O)c1cccc(Cl)c1)c1ccccc1 | 76.9%
76 | CSC(=NNC(=O)c1ccccc1O)SC | 14.8%
77 | C/C(=N\NC(N)=O)c1cccc(Cl)c1 | -5.88%
78 | O=C(NCc1nnc(SCC(=O)N2CCC(Cc3ccccc3)CC2)o1)c1ccccc1F | 47.1%
79 | CCCCn1c(N)c(N(C)C(=O)c2cc3c(s2)CCCCC3)c(=O)[nH]c1=O | 19.5%
80 | Cc1ccc(N(CC(=O)NCc2ccco2)C(=O)CCC(=O)Nc2nccs2)cc1C | -4.11%
81 | CCc1ccc(NC(=O)CSc2nc(O)cc(=O)n2C2CCCC2)cc1 | 37.7%
82 | COc1ccc(Cl)cc1NC(=O)CN(C)C(=O)c1cc(=O)c2ccccc2o1 | -2.49%
83 | CCOC(=O)c1sc(NC(=O)CSc2ccccn2)c(C#N)c1C | 5.94%
84 | CC(=O)N(Cc1ccccc1)Cc1cn(CCC#N)nc1-c1cccc([N+](=O)[O-])c1 | -6.03%
85 | CC(/C=C/c1ccco1)=N/NC(=O)c1ccccc1Cl | 48.9%
86 | C/C(CC(=O)N1CCCC1)=N\NC(=O)c1cc2ccccc2cc1O | 7.43%
87 | CC(=O)N1CCC(=NNC(=O)c2cc3ccccc3cc2O)CC1 | 4.69%
88 | C/C(=N\NC(=O)c1cc2ccccc2cc1O)c1ccc2c(c1)OCO2 | 14.4%

Row | SMILES | inhibition
89 | C/C(=N\NC(=O)c1c[nH]c2ccccc12)c1ccc(C)o1 | 33.3%
90 | CC(/C=C/c1ccco1)=N\NC(=O)c1cccnc1 | 12.9%
91 | CCCCC(NC(=O)c1ccc(Cl)cc1)C(=O)O (stereo not given) | -0.66%
92 | O=C(C[n+]1cccc(CNC(=O)c2ccc(OC(F)F)cc2)c1)Nc1ccccc1Cl | 7.02%
93 | O=C(c1ccc([N+](=O)[O-])cc1)N1CCN(Cc2ccccc2[N+](=O)[O-])CC1 | 12.7%
94 | COc1ccc(C2C(C(=O)NCCN3CCOCC3)c3ccccc3C(=O)N2C2CCCCC2)cc1 (stereo not given) | 28.1%
95 | O=C(/C=C/NCc1cccnc1)c1ccc(Br)cc1 | 77.9%
96 | COc1cc(NC(=O)CSc2nc(=O)n(CCN3CCOCC3)c3c2CCC3)cc(OC)c1 | 1.82%
97 | O=C(C1CCCN1S(=O)(=O)c1cccc2nsnc12)N1CCN(c2ccc(F)cc2)CC1 (stereo not given) | -10%
98 | COc1ccc(N(CC(=O)Nc2ccc(F)c(Cl)c2)S(=O)(=O)c2c(C)noc2C)cc1 | 19.1%
99 | CCc1noc(C)c1C(=O)OC(C)C(=O)c1c(C)[nH]c2ccccc12 (stereo not given) | 26.3%
100 | Cc1cnc(C(=O)OC(C)C(=O)c2c(C)[nH]c3ccccc23)cn1 (stereo not given) | 12.1%
101 | CCN(CC)C(=O)CSc1nnc(-c2ccco2)o1 | 18.1%
102 | CCCOc1ccc(C(=O)CCNc2cccc(Cl)c2)cc1 | 74.8%
103 | O=C1NC(=O)N(Cc2ccco2)C(=O)/C1=C/c1cccn1CCOc1ccccc1Cl | 62.6%
104 | Cc1cccc(OCCn2cccc2/C=C2/C(=O)NC(=O)N(Cc3ccco3)C2=O)c1 | 49.4%
105 | O=C(NCCCOc1cccc(CN2CCCCC2)c1)c1ccc(Cl)c(Cl)c1 | 56.6%
106 | COc1cccc(Nc2nc(C)cc(C)c2C(N)=O)c1 | -12.4%
107 | COc1ccc2cc(CN(Cc3cccs3)Cc3nnnn3Cc3ccccc3)c(=O)[nH]c2c1 | 27.5%
108 | Cc1[nH]n(-c2ccccc2)c(=O)c1C(=O)c1ccc([N+](=O)[O-])cc1 | 16.4%
109 | Cc1[nH]n(-c2ccccc2)c(=O)c1C(=O)c1cccc(F)c1 | 69%
110 | Cc1cccc[n+]1CC(=O)/C=C1\N(C)c2ccccc2C1(C)C | -1.75%
